Structures are written as SMILES. Calls of active or inactive are those of the source.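 How the source made its calls, unless noted: active means z-score of at least 1.8 in each of two replicates, scored against plate mean and spread of sample wells; inactive means the rest.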

The results in this text go back to PubChem BioAssay.

A short description of assay [1]: survival rescue of mitochondrial mutant cells in low glucose, primary screen, MELAS cybrids, Rieske KO mouse fibroblasts, CellTiter-Glo (AID 1508586;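 active means mean z-score across replicates of 1.96 or higher in either the MELAS or the Rieske mutant cell line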;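 further: test concentration not given here; z relative to plate mean and SD of compound and empty wells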). In general terms: ATP-based viability assays read luminescence as a measure of living cells.
A short description of assay [2]: viability rescue of complex I mutant cybrids, primary screen, cell-based, galactose medium, ATP luminescence (AID 1645843).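 Further: positive z means more ATP and so rescue of galactose-driven cybrid death.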 As to conditions: complex I mutant cybrid cells, 72 h, stronger effect = higher value.
Setting [3] is: MELAS cybrid survival, CellTiter-Glo 48 h, stronger effect = higher value.
[4] abbreviates: Rieske KO mouse fibroblast survival, CellTiter-Glo 72 h.

On to `COc1ccc(-c2cc3c(n(C)c2=O)CCN(C2CCSC2)C3)c2ccc(C)nc12` (stereo unspecified), for which the z-score was -0.852 (inactive) in assay [1] (setting [3]), -0.332 in assay [1] (setting [4]) and 1.09 (inactive) in assay [2].

For the molecule `Cc1csc(SCC(=O)N2CCc3c(cc(-c4csc5ccccc45)c(=O)n3C)C2)n1`, the z-score in assay [1] (setting [3]) is -0.151 (inactive); in assay [1] (setting [4]) it was 0.398; in assay [2], 1.5 (inactive).

In the case of `Cc1ccc2c(CC(=O)N3CC(=O)N(CC(C)C)CC(OCc4ccccn4)C3)cc(=O)oc2c1` (stereo unspecified), the z-score in assay [1] (setting [3]) is -0.0739 (inactive); in assay [1] (setting [4]), 0.0342; in assay [2], 0.435 (inactive).

On to `Cc1ccn2cc(C(=O)N3CCc4c(cc(-c5ccc(OC(F)(F)F)cc5)c(=O)n4C)C3)nc2c1`, for which the z-score in assay [1] (setting [3]) is -0.191 (inactive); in assay [1] (setting [4]), -0.543; in assay [2] it was 1.4 (inactive).

As to `CCN1CCN(C(=O)c2cc(-c3cc(C)cs3)cc(S(=O)(=O)N3CCOCC3)c2)CC1`, the z-score was -0.416 (inactive) in assay [1] (setting [3]), -0.432 in assay [1] (setting [4]) and 2.05 (inactive) in assay [2].

Consider `COc1ccc(CN2CC(OCc3cccnc3)CN(C(=O)C3=NN(C)C(=O)CC3)CC2=O)cc1` (stereo unspecified), for which the values for the z-score in assay [1] (setting [3]), in assay [1] (setting [4]) and in assay [2] were -0.43 (inactive), -0.34 and 1.23 (inactive), respectively.

Regarding `Cc1csc(-c2cc(C(=O)N3CCC(N(C)C)C3)cc(S(=O)(=O)N3CCOCC3)c2)c1` (stereo unspecified), the z-score in assay [1] (setting [3]) is -0.101 (inactive); in assay [1] (setting [4]), 0.349; in assay [2], 0.805 (inactive).

In the case of `CCOC(=O)c1nn(CC)c2c1CN(C(=O)Cn1nc(-c3ccccc3)c3ccccc3c1=O)CC2`, the values for the z-score in assay [1] (setting [3]), in assay [1] (setting [4]) and in assay [2] were -0.0607 (inactive), 0.472 and 0.925 (inactive), respectively.

As for `O=C1N[C@@H](CSCc2ccccc2)C(=O)N2CCN(C(=O)Oc3ccccc3)C[C@H]12`, the z-score is 1.38 (inactive) in assay [1] (setting [3]), -0.171 in assay [1] (setting [4]) and -1.57 (inactive) in assay [2].

Turning to `CC(C)Cn1nc(C(=O)NCc2cccnc2)c2c1CCN(C(=O)c1scc3c1OCCO3)C2`, the z-score in assay [1] (setting [3]) was -0.675; in assay [1] (setting [4]), 5.2; in assay [2], -1.46 (inactive).

On to `COCC(=O)Nc1c(C(=O)OC)n(CCC(C)C)c2ncc(NC(C)CCn3cccn3)cc12` (stereo unspecified), for which the z-score in assay [1] (setting [3]) was 0.765; in assay [1] (setting [4]), 4.41; in assay [2], -0.21 (inactive).

Regarding `O=C(Nc1ccccc1Cl)N[C@H]1C[C@H]2C(=O)N[C@H](Cc3ccc(O)cc3)C(=O)N2C1`, the z-score is -0.242 (inactive) in assay [1] (setting [3]), -0.509 in assay [1] (setting [4]) and -0.455 (inactive) in assay [2].

For the molecule `COCc1ccc(CN2CCC3(CC2)C(=O)N(C2Cc4ccccc4C2)C(=O)N3CC(C)C)o1`, the z-score in assay [1] (setting [3]) was -0.309 (inactive); in assay [1] (setting [4]), -0.702; in assay [2] it was 1.99 (active).

For the molecule `O=C(CC1=CCCCC1)N1CCc2c(cc(-c3cccc(F)c3)c(=O)n2CCN2CCCCC2)C1`, the z-score in assay [1] (setting [3]) is -0.288 (inactive); in assay [1] (setting [4]), -0.152; in assay [2] it was 0.55 (inactive).

As to `CC[C@@H]1NC(=O)[C@H]2CN(CCC(C)C)CCN2C1=O`, the z-score in assay [1] (setting [3]) is 0.225 (inactive); in assay [1] (setting [4]) it was 0.0851; in assay [2], -0.555 (inactive).

Turning to `COc1ccc(CN2C[C@@H](CN3CCOCC3)C[C@@H](C(=O)NCC(C)C)C2)cc1OC`, the z-score was 0.036 (inactive) in assay [1] (setting [3]), -0.053 in assay [1] (setting [4]) and 0.1 (inactive) in assay [2].

For the molecule `O=C([C@@H]1C[C@H](CN2CCOCC2)CN(Cc2ccccc2)C1)N1CCCC1`, the z-score is 0.0951 (inactive) in assay [1] (setting [3]), -0.211 in assay [1] (setting [4]) and -0.6 (inactive) in assay [2].

`CCOC(=O)N1CCC(N2CCc3c(cc(-c4cccc(OC)c4OC)c(=O)n3CC3CC3)C2)CC1`: the z-score was -0.362 (inactive) in assay [1] (setting [3]), -0.0606 in assay [1] (setting [4]) and -0.36 (inactive) in assay [2].

As to `COC(=O)CCN1CC(OCc2ccncc2)CN(C(=O)c2csc(SC)n2)CC1=O` (stereo unspecified), the z-score in assay [1] (setting [3]) was -0.62 (inactive); in assay [1] (setting [4]) it was -0.661; in assay [2] it was 0.42 (inactive).

As for `CCOC(=O)c1nn(CCc2ccccc2)c2c1CN(C(=O)CCc1nc3ccccc3s1)CC2`, the results for the z-score in assay [1] (setting [3]), in assay [1] (setting [4]) and in assay [2] were -0.261 (inactive), 0.0715 and 0.345 (inactive), respectively.

`CCC(CC)CNc1cc(C(=O)NCCN(C)C)cc(S(=O)(=O)Nc2ccc(OC)cc2)c1`: the values for the z-score in assay [1] (setting [3]), in assay [1] (setting [4]) and in assay [2] were -0.364 (inactive), 0.972 and -1.11 (inactive), respectively.

As for `CCOC(=O)N1CCC(NC2CCc3c(c(C(=O)N(C)C)nn3Cc3ccccc3)C2)CC1` (stereo unspecified), the z-score was -0.0814 (inactive) in assay [1] (setting [3]), 0.468 in assay [1] (setting [4]) and -0.835 (inactive) in assay [2].

As to `CC(C)N1CCN(C(=O)c2cc(-c3ccccc3)cc(S(=O)(=O)N3CCSCC3)c2)CC1`, the z-score was -0.246 (inactive) in assay [1] (setting [3]), -0.306 in assay [1] (setting [4]) and 1.2 (inactive) in assay [2].

Take `CC(C)CN1CC(OCc2cccc(F)c2)CN(C(=O)Cn2cnc3ccccc3c2=O)CC1=O` (stereo unspecified): the results for the z-score in assay [1] (setting [3]), in assay [1] (setting [4]) and in assay [2] were -0.0292 (inactive), 0.00727 and -0.43 (inactive), respectively.

For the molecule `COc1ccccc1C(=O)N1CCN2C(=O)[C@H](CCCCN)NC(=O)[C@H]2C1`, the z-score in assay [1] (setting [3]) was 0.643 (inactive); in assay [1] (setting [4]), -0.574; in assay [2] it was -0.735 (inactive).

Regarding `CN(C)c1ccc(/C=C/CN2CC(=O)N(CCCN3CCCC3=O)CC(O)C2)cc1` (stereo unspecified), the figures for the z-score in assay [1] (setting [3]), in assay [1] (setting [4]) and in assay [2] were -0.11 (inactive), -0.286 and 0.35 (inactive), respectively.

In the case of `CN(C)CCCNC(=O)[C@@H]1C[C@H](CN2CCOCC2)CN(CCc2ccccc2)C1`, the z-score in assay [1] (setting [3]) was -0.339 (inactive); in assay [1] (setting [4]), -0.139; in assay [2] it was -0.365 (inactive).

Regarding `COc1cccc(C(=O)N2CCN3C(=O)[C@@H]4C[C@@H](O)CN4C(=O)[C@H]3C2)c1`, the z-score in assay [1] (setting [3]) was -0.0988 (inactive); in assay [1] (setting [4]), 0.379; in assay [2], 0.555 (inactive).

For the molecule `CCc1nc(Cn2c3c(cc(-c4ccccc4C)c2=O)CN(Cc2ccc(O)c(Cl)c2)CC3)no1`, the z-score in assay [1] (setting [3]) is -0.286 (inactive); in assay [1] (setting [4]), -0.271; in assay [2], 0.44 (inactive).

`CCCCNC(=O)[C@@H]1C[C@H](CN2CCOCC2)CN(Cc2ccc(OC)c(OC)c2)C1`: the figures for the z-score in assay [1] (setting [3]), in assay [1] (setting [4]) and in assay [2] were -0.184 (inactive), 0.521 and 1.15 (inactive), respectively.

Take `Cc1ccc(-c2cc(C(=O)N(C)CCc3cnn(C)c3)cc(S(=O)(=O)N3CCOCC3)c2)s1`: the z-score was -0.0954 (inactive) in assay [1] (setting [3]), -0.0313 in assay [1] (setting [4]) and 0.925 (inactive) in assay [2].

As for `COc1cc(/C=C/CN2CC(=O)N(C(C)C)CC(OCc3noc(C)n3)C2)ccc1O` (stereo unspecified), the results for the z-score in assay [1] (setting [3]), in assay [1] (setting [4]) and in assay [2] were -0.167 (inactive), -0.562 and -1.32 (inactive), respectively.

As to `O=C1N[C@@H](Cc2ccccc2)C(=O)N2CCN(C(=O)c3cccs3)C[C@H]12`, the z-score in assay [1] (setting [3]) was -0.168 (inactive); in assay [1] (setting [4]) it was -0.046; in assay [2], -1.15 (inactive).

Turning to `Cn1cc(CN2CC(OCc3cccnc3)CN(Cc3cn[nH]c3-c3ccccc3)CC2=O)cn1` (stereo unspecified), the z-score is -0.178 (inactive) in assay [1] (setting [3]), -0.506 in assay [1] (setting [4]) and 0.715 (inactive) in assay [2].

On to `Cc1csc(-c2cc(C(=O)N(C)C3CCN(C)CC3)cc(S(=O)(=O)N3CCOCC3)c2)c1`, for which the z-score in assay [1] (setting [3]) is -0.654 (inactive); in assay [1] (setting [4]), -0.32; in assay [2], 0.47 (inactive).

As for `CCC(C)C(=O)Nc1c(C(=O)OC)n(CC2CCCO2)c2ncc(NC3CCSC3)cc12` (stereo unspecified), the z-score in assay [1] (setting [3]) was -0.0694 (inactive); in assay [1] (setting [4]), 1.01; in assay [2], -0.775 (inactive).

On to `Cc1ccc(-c2cc(C(=O)NCC3CC3)cc(S(=O)(=O)N3CCOCC3)c2)s1`, for which the z-score is -0.142 (inactive) in assay [1] (setting [3]), 0.0847 in assay [1] (setting [4]) and 0.15 (inactive) in assay [2].
